Where a chain is given by its changes, count along the chain named. Whole data set: some 24,000 sequences, median “enrichment r” near 0.99, cut for the highest 2% near 3.7. The list comes from a sample in which the highest values are over-represented; it also holds similar and randomly drawn sequences.
T1: UNK ZnF1-3 (human, UniProt Q9C0B0 31-174)
T1 sequence: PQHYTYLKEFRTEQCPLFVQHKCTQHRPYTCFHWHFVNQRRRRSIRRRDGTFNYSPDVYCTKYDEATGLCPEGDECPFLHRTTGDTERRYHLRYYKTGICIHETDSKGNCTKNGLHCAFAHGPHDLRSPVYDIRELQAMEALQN

B1: chr3:10015032:10015033:+_ENSMUSG00000027533_ENSMUST00000029046|mus_mus|mus_mus_mus_hu_True|1_28 (ssRNA)
RNA: GGGAGUUCUACAGUCCGACGAUCGUUUUUACCAUCACAAGUGAUGAUACAAUCUGGCUUGGCCAUUGCGCCCAUUUUUCGCAAAGCUAUUCCCACUCCUAGCUCCUUCAUGUACUCAUCAAAGCCUUUGCUGUCCAUCAGGCGCAACAGAGGAUUGAGCAUCA
B2: chr7:151048522:151048523:+_ENSG00000013374_ENST00000566856|hu_mus|hu_hu_hu_mus_True|18_78 (ssRNA)
RNA: GGGAGUUCUACAGUCCGACGAUCCUGUUUCUUAUUUAUUACGAUCUUGAUGUAAUUUUCUUGAAGUCCGAAAGUUUCAGCUAUUUGACACCUCAGGUCUCUACCAGUGACAUGCAAUCGGGUCUCCAACAAGCUUUUCUUAUCCAACAGAGGAUUGAGCAUCA
B3: chr11:46405157:46405158:+_ENSG00000110492_ENST00000395566|hu_hu|hu_hu_hu_mus_False|1_98 (ssRNA)
RNA: GGGAGUUCUACAGUCCGACGAUCCCCUCCCCACUUUGGCUGGGGAGUGUGGGCGUGAGAGGACAGGCGUGAUUGACAGAGCUGACAGGAAGACAAAAGGCACUGGUGGGUUAUAUCUUGGGCCUGUGGGAGAGGAGGCGUGGGCAACAGAGGAUUGAGCAUCA
B4: chr19:7991675:7991676:-_ENSG00000104980_ENST00000595831|hu_hu|motif|central (ssRNA)
RNA: GGGAGUUCUACAGUCCGACGAUCCCAAAUCUCAGGCUUAUGCACAAGAUGGAAGAGCACUGUUAAAAUUAAAAAAUGGACCGGAAGUGGCUUGGCUGACGUGGCUAGCGGGCCACUGAGCCGCGGGUCCCGGGUCCCACCCUGCAACAGAGGAUUGAGCAUCA
B5: 193332725_193333477_540_CDS_ENSG00000198836_ENST00000392438|human|control|control (ssRNA)
RNA: GGGAGUUCUACAGUCCGACGAUCCCACUGAUCAAAAGUCUUUUUGGCUGUGUAGCCACCCCCAACAGCCGAUCCUAGUAUGAGAUAGCGAAGUUUUAAGAGUCUCGUAGCUAAUCUUGCUGGCCAAAAAUUCCUGCGAGGCUGCAACAGAGGAUUGAGCAUCA
B6: chr9:100883651:100883652:-_ENSG00000106789_ENST00000375077|hu_mus|FALSE|FALSE (ssRNA)
RNA: GGGAGUUCUACAGUCCGACGAUCUCCCAAGGCAAGAAGGAAGGAGCCGAGGGCGGCUUUGCUGCUUGGGUGGUCACUGUGUCAGGGGGCAGUGUUGCUCCAUUAGCCCAAGAACAUAAAAACAUAAUCUUAAAAAAAUAUGACCAACAGAGGAUUGAGCAUCA
B7: chr19:7991675:7991676:-_ENSG00000104980_ENST00000595831|hu_hu|FALSE|FALSE (ssRNA)
RNA: B4 RNA with G82U, G83A
B8: chr7:54825262:54825263:-_ENSG00000132432_ENST00000352861|hu_hu|motif|central (ssRNA)
RNA: GGGAGUUCUACAGUCCGACGAUCCCGACUUGGCUCAACAAACUGCAUUACCUGAUCCAUGACUGCCUACCCAACCGACACCGGAAAUGCCAGGGACACGUAGCACUGGAGCUUGCUGAUGGAGGCCCACCGGAACCGGAAUCCCAACAGAGGAUUGAGCAUCA
B9: chr1:129704038:129704039:+_ENSMUSG00000026349_ENSMUST00000027587|mus_mus|FALSE|FALSE (ssRNA)
RNA: GGGAGUUCUACAGUCCGACGAUCAGGCCAAAGCUGCCCUCCAAGUGUCGGUUGGCCUGCAUUAAUUACAGCUGUGCCUGCACACUUGUCUCAACAUCAAGUACUGAGGGAAAACGGGAAUGCACUCUGCCUCUGGUCAGUACACAACAGAGGAUUGAGCAUCA
B10: chr10:110404880:110404881:-_ENSMUSG00000035798_ENSMUST00000041723|mus_hu|motif|central (ssRNA)
RNA: GGGAGUUCUACAGUCCGACGAUCGUUUUUGUGAUACUUGUCACCAAGGUUAACUGAAACAUUGAAUGUUAAAAGCAAUCGGGUUGGAUCCACACUAUGUGUUCUAUAUGCUGCCCACAUUAAAGGCGUCAUUCCAUUCUGAUCCAACAGAGGAUUGAGCAUCA
B11: 23688267_23688387_1410_3pUTR_ENSMUSG00000048439_ENSMUST00000049887|mouse|control|control (ssRNA)
RNA: GGGAGUUCUACAGUCCGACGAUCUGAAUUUGUGGUGUUCUGCUGCUCAGCUUCCCAGACUGUAGGCAUGCAGGACAUGCCUGGCUAAGGCAUUCUUUCUGUAUUUAAACCUGACCUUUAUACAGUCAGAAGCUCGACCGGUGGCAACAGAGGAUUGAGCAUCA
B12: chr2:228221723:228221724:+_ENSG00000168958_ENST00000354503|hu_mus|FALSE|FALSE (ssRNA)
RNA: GGGAGUUCUACAGUCCGACGAUCGACCAUUUCUCUUUUAGCACGCUCUUUAUUCUCCUCUUCCAGAAGUUGGAGACGUCUAUUUAAUUUGAUUAUCUGACGUCUUAAUGAAGCUGCAUCUACCACAGUCAUGUCAUCUGAAGCCAACAGAGGAUUGAGCAUCA
B13: 60766941_60767061_3855_CDS_ENSG00000011028_ENST00000303375|human|control|control (ssRNA)
RNA: GGGAGUUCUACAGUCCGACGAUCGAAGGCCUGGGUGUAGGGGUCGGGCACGUAGGCCAGGCUGGCAUUGCGGCUCUCACACAGCAGGAGGGCAUCGUGCCAGCGCAGCGGCUUCUGAAGCAGCCGGAAGGUGCCGUUGAGGUACAACAGAGGAUUGAGCAUCA
B14: chr3:196311055:196311056:+_ENSG00000174013_ENST00000440469|hu_hu|FALSE|FALSE (ssRNA)
RNA: GGGAGUUCUACAGUCCGACGAUCGACCUUUGGAAGUCCUCUAAAAGCAACCCCCAGGAACUCAUAUCCACGUUCAAAAGCUAAAGUCUUAUCUUCCAUGUCCAAGAUGACUCGAAUUCUUUCUCCUAUCUGAUAUUUUGGUGCCAACAGAGGAUUGAGCAUCA

Target: T1, UNK ZnF1-3
Experiment: nsRBNS (natural sequence RNA bind-n-seq); RBNS binding buffer (assumed for nsRBNS): 25 mM Tris pH 7.5, 150 mM KCl, 3 mM MgCl2, 0.01% Triton X-100, 500 ug/ml BSA, 20 U/ml SUPERase-In, 4 C; UNK is unkempt and MSI1 is Musashi-1; names of the RNAs are library labels; protein concentration not given here; high values mean tight binding

Binder | binding signal
B1 | 0.662 enrichment R
B2 | 0.639 enrichment R
B3 | 2.22 enrichment R
B4 | 3.81 enrichment R
B5 | 1.11 enrichment R
B6 | 2.88 enrichment R
B7 | 4.68 enrichment R
B8 | 1.13 enrichment R
B9 | 0.746 enrichment R
B10 | 0.601 enrichment R
B11 | 0.457 enrichment R
B12 | 0.795 enrichment R
B13 | 0.939 enrichment R
B14 | 1.13 enrichment R
